{"source": "paper PMC4336329", "about": "(PLoS ONE, 2015)", "note": "In all, about 310,000 compounds went through this assay and about 14,000 (4.5%) showed an effect of 50% or more. The effect is printed as a negative number. Shown is part of a subset that was picked to be rich in strong results.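 Further: peak tail current of the secondary pulse compared with the same well before compound.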"}
{"target": "human ether-à-go-go-related gene (hERG) potassium channel (human, UniProt Q12809)", "sequence (Q12809 whole entry, looked up)": "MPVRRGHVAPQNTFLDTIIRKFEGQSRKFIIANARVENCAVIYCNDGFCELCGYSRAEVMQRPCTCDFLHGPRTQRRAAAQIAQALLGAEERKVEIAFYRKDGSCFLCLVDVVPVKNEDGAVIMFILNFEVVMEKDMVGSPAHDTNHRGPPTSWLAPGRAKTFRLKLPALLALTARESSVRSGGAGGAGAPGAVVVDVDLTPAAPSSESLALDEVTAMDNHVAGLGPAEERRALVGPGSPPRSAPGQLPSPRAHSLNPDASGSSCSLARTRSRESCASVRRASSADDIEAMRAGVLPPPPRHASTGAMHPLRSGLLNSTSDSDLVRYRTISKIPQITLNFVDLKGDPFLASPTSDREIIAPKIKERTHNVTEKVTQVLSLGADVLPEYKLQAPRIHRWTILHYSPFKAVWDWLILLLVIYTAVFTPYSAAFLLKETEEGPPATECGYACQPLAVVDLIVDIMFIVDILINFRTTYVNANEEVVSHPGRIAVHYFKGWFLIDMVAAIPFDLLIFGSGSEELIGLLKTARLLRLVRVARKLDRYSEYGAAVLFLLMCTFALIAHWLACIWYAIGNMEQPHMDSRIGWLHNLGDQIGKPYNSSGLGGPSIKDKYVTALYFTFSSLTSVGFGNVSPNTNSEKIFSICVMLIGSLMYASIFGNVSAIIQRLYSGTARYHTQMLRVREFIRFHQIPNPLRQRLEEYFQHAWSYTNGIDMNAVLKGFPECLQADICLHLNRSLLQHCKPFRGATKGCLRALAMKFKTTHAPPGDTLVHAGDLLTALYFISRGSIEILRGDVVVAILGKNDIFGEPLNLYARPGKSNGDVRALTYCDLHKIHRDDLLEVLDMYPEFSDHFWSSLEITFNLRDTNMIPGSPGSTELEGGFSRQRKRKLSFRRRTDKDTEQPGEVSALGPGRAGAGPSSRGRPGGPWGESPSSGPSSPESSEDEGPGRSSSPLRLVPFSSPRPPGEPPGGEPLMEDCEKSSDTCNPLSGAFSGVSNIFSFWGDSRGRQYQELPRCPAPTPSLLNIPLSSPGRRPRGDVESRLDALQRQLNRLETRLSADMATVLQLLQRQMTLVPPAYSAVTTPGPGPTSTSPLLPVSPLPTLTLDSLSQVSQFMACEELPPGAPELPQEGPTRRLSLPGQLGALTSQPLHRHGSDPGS", "experiment": "primary screen, population patch clamp on CHO cells stably expressing hERG; higher = less effect of the substance", "units": {"hERG current change (%, negative = inhibition) at 10uM": "%"}}
{"smiles": "O=C(NC1CCCCC1)C(c1cccs1)N(CC1CCCO1)C(=O)c1csnn1", "note": "(centres unmarked)", "hERG current change (%, negative = inhibition) at 10uM": -16.1}
{"smiles": "O=C(/C=C/c1c(Cl)cccc1Cl)N1CCN(c2ncccn2)CC1", "hERG current change (%, negative = inhibition) at 10uM": -72.7}
{"smiles": "COc1cccc(NC(=S)N2CCN(c3ccc([N+](=O)[O-])cc3)CC2)c1", "hERG current change (%, negative = inhibition) at 10uM": -27.5}
{"smiles": "Cc1cc(=O)[nH]c(COc2ccccc2)n1", "hERG current change (%, negative = inhibition) at 10uM": 17.2}
{"smiles": "Nc1c(Cl)cc(C(=O)c2c3ccccc3[n+]([O-])n2CCC[NH3+])cc1Cl.[Cl-]", "hERG current change (%, negative = inhibition) at 10uM": -20.9}
{"smiles": "COc1ccc2[nH]c3c(NCCCOC(C)C)ncnc3c2c1", "hERG current change (%, negative = inhibition) at 10uM": 9.68}
{"smiles": "Cc1cc(C)n(Cc2ccc(C(=O)O)o2)n1", "hERG current change (%, negative = inhibition) at 10uM": 11.5}
{"smiles": "CN(C)CCCSc1nc(-c2ccccc2)nc2c1CCC2", "hERG current change (%, negative = inhibition) at 10uM": -50.3}
{"smiles": "COc1ccc(N(CC(=O)N2c3ccccc3CC2C)S(=O)(=O)c2c(C)nn(C)c2C)cc1", "note": "(centres unmarked)", "hERG current change (%, negative = inhibition) at 10uM": -25.9}
{"smiles": "Cc1ccc(NC(=O)c2nc[nH]c2C(=O)N2CCc3ccccc3C2)cc1", "hERG current change (%, negative = inhibition) at 10uM": 18.8}
{"smiles": "CC1(C)CC(=O)C(N=Nc2ccc(OC(F)F)cc2)=C(O)C1", "hERG current change (%, negative = inhibition) at 10uM": -57.6}
{"smiles": "O=C(CCN1C(=O)C2C3C=CC(C3)C2C1=O)N1CCN(c2ccc([N+](=O)[O-])cc2)CC1", "note": "(centres unmarked)", "hERG current change (%, negative = inhibition) at 10uM": -81.2}
{"smiles": "O=C(NC(=S)Nc1ccccc1[N+](=O)[O-])c1ccccc1", "hERG current change (%, negative = inhibition) at 10uM": 6.17}
{"smiles": "COC(=O)c1cc2c(N)c(C(=O)c3ccccc3)sc2nc1C(OC)OC", "hERG current change (%, negative = inhibition) at 10uM": 0.631}
{"smiles": "COc1ccc(C(=O)Nc2ccccc2C(=O)NCC2CCCO2)cc1", "note": "(centres unmarked)", "hERG current change (%, negative = inhibition) at 10uM": 4.28}
{"smiles": "CN(C)c1ccc(P(=O)(Nc2ccc([N+](=O)[O-])cc2)N2CCOCC2)c(NC(=O)c2cccs2)c1", "note": "(centres unmarked)", "hERG current change (%, negative = inhibition) at 10uM": 16.9}
{"smiles": "Cc1nn(-c2ccccc2)c2nc(=O)n(-c3ccccc3)cc12", "hERG current change (%, negative = inhibition) at 10uM": -10.9}
{"smiles": "Cc1ccccc1NC(=O)c1ccc(-n2cncn2)nc1", "hERG current change (%, negative = inhibition) at 10uM": -14.1}
{"smiles": "O=C(N/N=C/C(Br)=C/c1ccccc1)c1ccncc1", "hERG current change (%, negative = inhibition) at 10uM": 0.715}
{"smiles": "COc1ccc(-n2nc3c(c2NC(=O)CCCCl)CSC3)cc1", "hERG current change (%, negative = inhibition) at 10uM": -1.78}
{"smiles": "CCn1c(=N)n(CC(O)COc2ccc(C)cc2)c2ccccc21.Cl", "note": "(centres unmarked)", "hERG current change (%, negative = inhibition) at 10uM": -70}
{"smiles": "COc1ccc(S(=O)(=O)N(C)CC(=O)NCc2ccc3c(c2)OCO3)cc1", "hERG current change (%, negative = inhibition) at 10uM": -8.31}
{"smiles": "Cc1c(C(=O)N(Cc2ccc(N(C)C)cc2)CC2CCCO2)oc2ccccc12", "note": "(centres unmarked)", "hERG current change (%, negative = inhibition) at 10uM": -26.5}
{"smiles": "c1ccc2nc(N3CCOCC3)c(N3CCOCC3)nc2c1", "hERG current change (%, negative = inhibition) at 10uM": -1.12}
{"smiles": "COc1ccc2c(c1)c(C(=O)O)c(C)n2C(C)C", "hERG current change (%, negative = inhibition) at 10uM": 13.3}
{"smiles": "Cc1ccc(CNC(=O)Cn2cccc2C(=O)c2ccccc2C)cc1", "hERG current change (%, negative = inhibition) at 10uM": -7.1}
{"smiles": "Cc1nn(C)c(C)c1S(=O)(=O)N(CC(=O)NCCN1CCOCC1)c1ccc(C(C)C)cc1", "hERG current change (%, negative = inhibition) at 10uM": -2.41}
{"smiles": "O=C(O)c1ccc([N+](=O)[O-])c(CS(=O)(=O)c2ccc(Cl)cc2)c1", "hERG current change (%, negative = inhibition) at 10uM": 6.82}
{"smiles": "COc1ccc(NC(=O)CSc2nnc3ccc(-c4ccncc4)nn23)cc1", "hERG current change (%, negative = inhibition) at 10uM": -30.9}
{"smiles": "O=C(Nc1ccccc1)/C(=C/c1ccc(F)cc1)NC(=O)c1ccco1", "hERG current change (%, negative = inhibition) at 10uM": -2.63}
{"smiles": "CC(=O)c1ccc(NC(=O)Nc2ccccc2)cc1", "hERG current change (%, negative = inhibition) at 10uM": -2.03}
{"smiles": "COc1ccc(-c2[nH]ncc2CNC(C)CCn2cccn2)c(F)c1", "note": "(centres unmarked)", "hERG current change (%, negative = inhibition) at 10uM": -15.4}
{"smiles": "CCNC(=S)NC1CC2CCC(C1)N2Cc1ccccc1", "note": "(centres unmarked)", "hERG current change (%, negative = inhibition) at 10uM": -20.3}
{"smiles": "Cc1ccc(NC(=O)c2ccc(Cl)c(S(=O)(=O)N3CCCC3)c2)nc1", "hERG current change (%, negative = inhibition) at 10uM": -8.97}
{"smiles": "O=C(CCN1CCN(c2ccccc2F)CC1)Nc1ccc(F)cc1", "hERG current change (%, negative = inhibition) at 10uM": -18.3}
{"smiles": "CC1CN(C(=O)CS(=O)(=O)Cc2ccccc2)CC(C)O1", "note": "(centres unmarked)", "hERG current change (%, negative = inhibition) at 10uM": 17.1}
{"smiles": "CC(=O)OCC(=O)N1CCN(c2ccc([N+](=O)[O-])cc2)CC1", "hERG current change (%, negative = inhibition) at 10uM": -63.3}
{"smiles": "CCc1nc(SCC(=O)Nc2cccc3ccccc23)[nH]c(=O)c1C", "hERG current change (%, negative = inhibition) at 10uM": 8.16}
{"smiles": "Cc1cc(C)c(S(=O)(=O)c2cc(F)ccc2C)c(=O)[nH]1", "hERG current change (%, negative = inhibition) at 10uM": 18.1}
{"smiles": "Cc1ccccc1C(=O)N1CC(=O)Nc2ccc(F)cc2C1c1ccc(F)cc1", "note": "(centres unmarked)", "hERG current change (%, negative = inhibition) at 10uM": -16.1}
{"smiles": "COc1ccccc1CNC(=O)c1ccc(OC(F)F)c(OC)c1", "hERG current change (%, negative = inhibition) at 10uM": -32.1}
{"smiles": "CCOc1cccc2sc(N(CCN(C)C)C(=O)c3ccc4c(c3)OCCO4)nc12.Cl", "hERG current change (%, negative = inhibition) at 10uM": -53.5}
{"smiles": "CCOc1ccc2oc(C(=O)N3CCN(c4ccccc4OCC)CC3)c(C)c2c1", "hERG current change (%, negative = inhibition) at 10uM": -52.6}
{"smiles": "O=C(O)c1ccc(Cl)c(S(=O)(=O)N(Cc2ccccc2)c2ccccc2)c1", "hERG current change (%, negative = inhibition) at 10uM": 7.76}
{"smiles": "COc1ccc(C(=O)NCC(C)(C)N2CCOCC2)cc1S(=O)(=O)N1CCCC1", "hERG current change (%, negative = inhibition) at 10uM": -8.82}
{"smiles": "O=C(/C=C/c1ccccc1[N+](=O)[O-])N1CCN(c2ccccc2F)CC1", "hERG current change (%, negative = inhibition) at 10uM": -13.8}
{"smiles": "Cn1c(N)c(N=Nc2ccc(S(N)(=O)=O)cc2)c(=O)n(C)c1=O", "hERG current change (%, negative = inhibition) at 10uM": 27.6}
{"smiles": "O=C(O)CCCCn1c(SCc2cc(=O)n3cc(Cl)ccc3n2)nc2ccsc2c1=O", "hERG current change (%, negative = inhibition) at 10uM": 2.87}
{"smiles": "Cc1cc(/C=C2\\SC(=Nc3ccc(N4CCOCC4)cc3)N(C)C2=O)c(C)n1-c1cccnc1", "hERG current change (%, negative = inhibition) at 10uM": 11.3}
{"smiles": "Cc1c(C(C)NC(=O)Nc2ccc(F)cc2F)cnn1C", "note": "(centres unmarked)", "hERG current change (%, negative = inhibition) at 10uM": 15.2}
{"smiles": "COc1ccc2[nH]cc(CCNC(=O)c3ccco3)c2c1", "hERG current change (%, negative = inhibition) at 10uM": 12.3}
{"smiles": "C=CCNC(=O)c1ccccc1NC(=O)C1CCN(S(=O)(=O)c2ccc(SC)cc2)CC1", "hERG current change (%, negative = inhibition) at 10uM": -70}
{"smiles": "CCC(=O)c1cn(Cc2ccc(C#N)cc2)c2ccccc12", "hERG current change (%, negative = inhibition) at 10uM": -71.8}
{"smiles": "COc1cccc(CN(CC(=O)NCC2CCCO2)C(=O)CCC(=O)Nc2cc(C)on2)c1", "note": "(centres unmarked)", "hERG current change (%, negative = inhibition) at 10uM": -0.822}
{"smiles": "CCN(CC)c1cc(-c2ccccc2)ncn1.Cl", "hERG current change (%, negative = inhibition) at 10uM": -16.5}
{"smiles": "CN(C)/C=C\\C(=C/C(=O)C(F)(F)F)Nc1ccccc1Oc1ccccc1", "hERG current change (%, negative = inhibition) at 10uM": -24.4}
{"smiles": "COc1ccc(C(=O)/C=C/c2ccc(OC)c(CN3CCOCC3)c2)cc1", "hERG current change (%, negative = inhibition) at 10uM": -56.3}
{"smiles": "CCC(c1nnnn1Cc1cccs1)N1CCN(C(=O)c2ccco2)CC1", "note": "(centres unmarked)", "hERG current change (%, negative = inhibition) at 10uM": -36.5}
{"smiles": "Cc1cc(N2CCN(c3nc(-c4ccccc4)cs3)CC2)c2ccccc2n1", "hERG current change (%, negative = inhibition) at 10uM": -23.3}
